Laboratory results published in PubChem BioAssay (NCI).
About 83,000 compounds went through this panel and 20% of them were active in at least one assay; those are over-represented in the sample as a whole.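 The endpoint reported here, percent growth, reads 100 for growth as untreated, 0 for no net growth and -100 for all cells dead.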 Calls of active or inactive are those of the source. Rule for the calls: active = growth percent below 10; inactive = the rest.

Columns and labels:
Test in all cases: NCI-60 one-dose screen, 48 h (100 = growth as untreated, 0 = no growth, -100 = all killed)
Settings in all cases: 10 µM unless noted
HCT-15 colon = system: HCT-15 colon
HT29 colon = system: HT29 colon
SNB-75 CNS = system: SNB-75 CNS
SNB-19 CNS = system: SNB-19 CNS
U251 CNS = system: U251 CNS
PC-3 prostate = system: PC-3 prostate
SK-MEL-5 melanoma = system: SK-MEL-5 melanoma
LOX IMVI melanoma = system: LOX IMVI melanoma
SK-MEL-28 melanoma = system: SK-MEL-28 melanoma
UACC-62 melanoma = system: UACC-62 melanoma

Measured: growth

Nc1ccc(S(=O)(=O)c2ccc(Cl)cc2)cc1
inactive: HCT-15 colon 97.8% | HT29 colon 98.1% | SNB-75 CNS 79.7% | SNB-19 CNS 93.9% | U251 CNS 105% | PC-3 prostate 89.7% | SK-MEL-5 melanoma 95.2% | LOX IMVI melanoma 95.6% | SK-MEL-28 melanoma 102%

Nc1c(C(=O)Nc2ccccc2)sc2nc3c(cc12)CCCCC3
active: HT29 colon -15.5% | SNB-75 CNS -6.57% | PC-3 prostate 9.02% | UACC-62 melanoma 5.45%
inactive: HCT-15 colon 20.1% | SNB-19 CNS 22.1% | SK-MEL-5 melanoma 11.3% | LOX IMVI melanoma 22.1% | SK-MEL-28 melanoma 36.6%

COc1ccc(OC)c(-c2ccc(-c3ccccc3N)c3[nH]c4ccccc4c23)c1
inactive: HCT-15 colon 88.3% | HT29 colon 63.4% | SNB-75 CNS 89.7% | SNB-19 CNS 89.1% | PC-3 prostate 59% | SK-MEL-5 melanoma 79.4% | UACC-62 melanoma 64.4% | LOX IMVI melanoma 84% | SK-MEL-28 melanoma 107%

O=C(O)c1ccc(-n2cc(CNc3ccc(C(F)(F)F)cc3)c(-c3ccccc3)n2)cc1
inactive: HCT-15 colon 84.3% | HT29 colon 114% | SNB-75 CNS 92.1% | SNB-19 CNS 102% | PC-3 prostate 79.7% | SK-MEL-5 melanoma 91.5% | UACC-62 melanoma 72.9% | LOX IMVI melanoma 89.2% | SK-MEL-28 melanoma 95.2%

Cc1ccc2nc(SCn3nnc4ccccc4c3=O)[nH]c2c1
inactive: HCT-15 colon 125% | HT29 colon 102% | SNB-75 CNS 88% | SNB-19 CNS 108% | PC-3 prostate 103% | SK-MEL-5 melanoma 101% | UACC-62 melanoma 98.4% | LOX IMVI melanoma 100% | SK-MEL-28 melanoma 121%

COC(=O)CCCCCCN=Cc1c(O)c(O)c(C(C)C)c2cc(C)c(-c3c(C)cc4c(C(C)C)c(O)c(O)c(C=NCCCCCCC(=O)OC)c4c3O)c(O)c12
active: HT29 colon 6.88%
inactive: HCT-15 colon 13.1% | SNB-75 CNS 59.4% | SNB-19 CNS 17.6% | PC-3 prostate 16% | SK-MEL-5 melanoma 43.4% | UACC-62 melanoma 17.7% | LOX IMVI melanoma 21.4% | SK-MEL-28 melanoma 36.1%

C[C@]12CC[C@@H]3c4cc(O)c(O)cc4CC[C@H]3[C@@H]1CC[C@@H]2O
active: SNB-75 CNS -14.5%
inactive: HCT-15 colon 30% | HT29 colon 96.4% | SNB-19 CNS 66.1% | PC-3 prostate 58.6% | SK-MEL-5 melanoma 26.5% | UACC-62 melanoma 33.8% | LOX IMVI melanoma 40% | SK-MEL-28 melanoma 39.6%

CCN(CC)CCSc1c2ccc(Cl)cc2nc2ccc(OC)cc12
inactive: HCT-15 colon 47.4% | HT29 colon 34.8% | SNB-75 CNS 110% | SNB-19 CNS 92% | PC-3 prostate 91.4% | SK-MEL-5 melanoma 103% | UACC-62 melanoma 93.2% | LOX IMVI melanoma 36.7% | SK-MEL-28 melanoma 113%

Cc1ccc2c(c1)C(=O)C(c1c(-c3[nH]c(=O)c4ccc(C)cc4c3O)c(O)c3ccccc3c1O)=NC2=O
active: U251 CNS -16.2% | PC-3 prostate 2.45%
inactive: HCT-15 colon 13.7% | HT29 colon 21.7% | SNB-75 CNS 14.4% | SNB-19 CNS 26.3% | SK-MEL-5 melanoma 25.8% | LOX IMVI melanoma 12.1% | SK-MEL-28 melanoma 34.9%

CCOC(=O)c1cc(/C(=N\O)c2cc(OC)c(OC)c(OC)c2)n2c(C)cccc12
inactive: HCT-15 colon 25.7% | SNB-19 CNS 42.5% | U251 CNS 26.2% | PC-3 prostate 31.4% | SK-MEL-5 melanoma 14.5% | LOX IMVI melanoma 37.9% | SK-MEL-28 melanoma 58.4%
active: HT29 colon 9.58% | SNB-75 CNS 9.5%

C=C1C(=O)O[C@H]2[C@H]1CC/C(COC(=O)NCc1cc(OC)c(OC)c(OC)c1)=C\CC[C@@]1(C)O[C@@H]21
inactive: HCT-15 colon 42.3% | HT29 colon 21.4% | SNB-75 CNS 83.8% | SNB-19 CNS 72.8% | PC-3 prostate 66.1% | SK-MEL-5 melanoma 95.2% | UACC-62 melanoma 38.8% | LOX IMVI melanoma 54.3% | SK-MEL-28 melanoma 63.2%

COc1ccc2c(c1)C=CC(C#N)N2C(=O)c1ccccc1 (centres undefined)
active: HCT-15 colon 9.74% | HT29 colon 5.77% | SNB-75 CNS -14.7% | SK-MEL-5 melanoma -6.27%
inactive: SNB-19 CNS 43.8% | PC-3 prostate 19% | UACC-62 melanoma 26.3% | LOX IMVI melanoma 20% | SK-MEL-28 melanoma 58.9%

CC1=CNNc2c3ncnc-3ncn21
inactive: HCT-15 colon 102% | HT29 colon 104% | SNB-75 CNS 101% | SNB-19 CNS 99.1% | PC-3 prostate 99.9% | SK-MEL-5 melanoma 99.7% | UACC-62 melanoma 98.6% | LOX IMVI melanoma 106% | SK-MEL-28 melanoma 105%

COc1ncc(-c2ccc3ncnc(Nc4cccc(Cl)c4)c3c2)cc1N(S(C)(=O)=O)S(C)(=O)=O
inactive: HCT-15 colon 54.9% | HT29 colon 53% | SNB-75 CNS 41.1% | SNB-19 CNS 72.8% | PC-3 prostate 52.1% | SK-MEL-5 melanoma 73.6% | UACC-62 melanoma 58.1% | LOX IMVI melanoma 63.7% | SK-MEL-28 melanoma 72.8%

CCNCc1ccncc1
inactive: HCT-15 colon 104% | HT29 colon 102% | SNB-75 CNS 92.5% | SNB-19 CNS 106% | PC-3 prostate 85.2% | SK-MEL-5 melanoma 102% | UACC-62 melanoma 109% | LOX IMVI melanoma 93.6% | SK-MEL-28 melanoma 119%

C=CCOc1ccc(/C(O)=C2\C(=O)C(=O)N(c3nccs3)C2c2ccccc2F)cc1 (centres undefined)
inactive: HCT-15 colon 82.1% | HT29 colon 108% | SNB-75 CNS 89.8% | SNB-19 CNS 102% | PC-3 prostate 114% | SK-MEL-5 melanoma 94.7% | UACC-62 melanoma 76.6% | LOX IMVI melanoma 90.3% | SK-MEL-28 melanoma 107%

CCC(=O)Oc1ccc2c(c1)CC[C@@H]1[C@@H]2CC[C@]2(C)C[C@H](OC(=O)CC)C[C@@H]12
inactive: HCT-15 colon 38.9% | HT29 colon 110% | SNB-75 CNS 46% | SNB-19 CNS 77.7% | U251 CNS 48.3% | PC-3 prostate 63.1% | SK-MEL-5 melanoma 60.4% | LOX IMVI melanoma 76.8% | SK-MEL-28 melanoma 73.7%

CCN1C(=O)N(CC)C2C1NN=c1s/c(=C\c3cccc(F)c3)c(=O)n12 (centres undefined)
inactive: HCT-15 colon 15.7% | HT29 colon 10.4% | SNB-19 CNS 34.6% | PC-3 prostate 24.7% | UACC-62 melanoma 33.3% | LOX IMVI melanoma 24.4% | SK-MEL-28 melanoma 57.8%
active: SNB-75 CNS 6.61% | SK-MEL-5 melanoma -30.7%

COc1cc2c(cc1OC)C1(C)N(CC2)C(=O)OC1(C)C (centres undefined)
inactive: HCT-15 colon 101% | HT29 colon 115% | SNB-75 CNS 76.5% | SNB-19 CNS 105% | U251 CNS 101% | PC-3 prostate 97.3% | SK-MEL-5 melanoma 99.6% | LOX IMVI melanoma 96.3% | SK-MEL-28 melanoma 112%

Nc1c(C(=O)Nc2c(Cl)cccc2Cl)sc2nc3c(cc12)CCCCC3
inactive: HCT-15 colon 32.5% | HT29 colon 34.1% | SNB-75 CNS 26.7% | SNB-19 CNS 68.5% | PC-3 prostate 70.6% | SK-MEL-5 melanoma 66.3% | UACC-62 melanoma 29% | LOX IMVI melanoma 58.6% | SK-MEL-28 melanoma 59.2%

COc1ccc(C2CC(=O)Nc3c2c(C)nn3-c2nc3ccccc3[nH]2)cc1OC (centres undefined)
inactive: HCT-15 colon 85.9% | HT29 colon 95.3% | SNB-75 CNS 50.9% | SNB-19 CNS 84.9% | PC-3 prostate 75.4% | SK-MEL-5 melanoma 71.2% | UACC-62 melanoma 68.8% | LOX IMVI melanoma 44.2% | SK-MEL-28 melanoma 88.1%

C/C(=C\c1csc(C)n1)[C@@H]1C[C@@H]2O[C@]2(C)CCC[C@H](C)[C@H](O)[C@@H](C)C(=O)C(C)(C)[C@@H](O)CC(=O)N1
active: HCT-15 colon -93.4% | HT29 colon -10.4% | SNB-75 CNS -19.4% | SNB-19 CNS -41.4% | PC-3 prostate -63.9% | SK-MEL-5 melanoma -89.9% | UACC-62 melanoma -93.7% | LOX IMVI melanoma -100% | SK-MEL-28 melanoma -43.3%

COC(=O)[C@H]1[C@H](OC)[C@@H](OC(=O)/C=C/c2ccncc2)CC2CN3CCc4c([nH]c5cc(OC)ccc45)[C@@H]3C[C@@H]21 (some centres undefined)
inactive: HCT-15 colon 75.5% | HT29 colon 68.9% | SNB-75 CNS 48.6% | SNB-19 CNS 84.1% | PC-3 prostate 56% | SK-MEL-5 melanoma 89.6% | UACC-62 melanoma 43.8% | LOX IMVI melanoma 50.4% | SK-MEL-28 melanoma 94.5%

O=C1c2ccccc2C(=O)c2c1oc1oc3c(c(=O)c21)c(=O)n(-c1ccccc1)c1ccccc31
inactive: HCT-15 colon 66.6% | HT29 colon 84.2% | SNB-75 CNS 31.8% | SNB-19 CNS 27.9% | PC-3 prostate 34.2% | SK-MEL-5 melanoma 17.7% | UACC-62 melanoma 13.2% | LOX IMVI melanoma 43% | SK-MEL-28 melanoma 39.4%

O=C(NCCCN1CCN(CCCNC(=O)C2CCCCC2)CC1)C1CCCCC1
inactive: HCT-15 colon 97.5% | HT29 colon 108% | SNB-19 CNS 107% | U251 CNS 96.9% | PC-3 prostate 91.3% | SK-MEL-5 melanoma 105% | UACC-62 melanoma 98.3% | LOX IMVI melanoma 101%

Cc1cccc2cc(/C=C/C(=O)/C=C/c3ccc(Cl)cc3)c(=O)[nH]c12
active: HT29 colon 7.76% | LOX IMVI melanoma 4.24%
inactive: HCT-15 colon 43.6% | SNB-19 CNS 49.5% | U251 CNS 10.6% | PC-3 prostate 33.8% | SK-MEL-5 melanoma 91.2% | UACC-62 melanoma 30.4% | SK-MEL-28 melanoma 75.4%

CCSc1nnc(NC(=O)COc2ccc(Cl)cc2C)s1
inactive: HCT-15 colon 102% | HT29 colon 115% | SNB-19 CNS 95.2% | U251 CNS 99.4% | PC-3 prostate 104% | SK-MEL-5 melanoma 97.3% | UACC-62 melanoma 98.7% | LOX IMVI melanoma 93.8% | SK-MEL-28 melanoma 114%

CCC(c1cccc(Br)c1)C(C(=O)O)c1ccc(OC)cc1 (centres undefined)
inactive: HCT-15 colon 83.5% | HT29 colon 106% | SNB-19 CNS 104% | U251 CNS 90.4% | PC-3 prostate 90.2% | SK-MEL-5 melanoma 94.6% | UACC-62 melanoma 82.9% | LOX IMVI melanoma 95.8% | SK-MEL-28 melanoma 95.8%

CN(C)CCCNC(=O)C(c1ccccc1)c1ccccc1
inactive: HCT-15 colon 104% | HT29 colon 95.9% | SNB-19 CNS 97.3% | U251 CNS 98.2% | PC-3 prostate 99.1% | SK-MEL-5 melanoma 103% | LOX IMVI melanoma 89.3% | SK-MEL-28 melanoma 109%
